Most compounds without a hit are left out; they make up all but 1.6% or so of the library.
HTR5A inv ctr – HTR5A inverse agonists in luminescence cell assay, primary screen, counter-screen for OPRM1-OPRD1 heterodimer inverse agonist project, full-deck HTS; AID 504634, 2011; 5-hydroxytryptamine receptor 5A (Homo sapiens), P47898; HTR5A cell line, inverse agonism; hit rate 0.083% among 340,000; inhibition, % at 9.3 µM; in the data active = inhibition mostly above about 23%, no sharp cut-off; inactive = mostly below about 18%;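 note: 0% = cells with DMSO and 100% = no-cell wells with DMSO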
HTR5A ag ctr – HTR5A agonists in luminescence cell assay, primary screen, counter-screen for OPRM1-OPRD1 heterodimer agonist project, full-deck HTS; 5-hydroxytryptamine receptor 5A (Homo sapiens), P47898; cell-based; activation, % at 9.3 µM; hit rate 0.61% among 340,000; AID 504692, 2011; in the data active = activation mostly above about 9.5%, no sharp cut-off; inactive = mostly below about 7.6%;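 note: 0% = cells with vehicle only and 100% = reference agonist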
OPRM1-OPRD1 ag – agonists of OPRM1-OPRD1 heterodimerization, primary screen, cell-based, luminescence; cells; activation, % at 9.3 µM; hit rate 0.3% among 340,000; AID 504326, 2011; in the data active = activation above about 18%;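 note: 0% = vehicle-treated cells and 100% = reference agonist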
MOR-DOR inv ag – inverse agonists of MOR-DOR heterodimerization, primary screen, cell-based, luminescence | Mu-type opioid receptor (Homo sapiens) + Delta-type opioid receptor (Homo sapiens), … | cell-based MOR-DOR heterodimer luminescence, inverse agonism | inhibition, % at 9.3 µM | hit rate 0.21% among 340,000; in the data active = inhibition above about 22%, passing the limit was not always enough;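 note: 0% = cells with DMSO and 100% = wells without cells with DMSO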
m5-HT2A agonist – mouse Htr2a agonists via beta-arrestin recruitment, primary screen, cell-based, luminescence; 5-hydroxytryptamine receptor 2A (Mus musculus), P35363; CHO-K1 mHTR2A beta-arrestin complementation; percent of 30 µM serotonin response; activation, % at 7.6 µM; hit rate 0.66% among 360,000; AID 624169, 2012;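 active = activation above a run cutoff, the mean activation of all tested compounds plus 3 SD, cut at about 14% in these data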;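 note: 0% = plate median of compound wells and 100% = 30 µM serotonin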
OPRM1 ag – OPRM1 agonists via beta-arrestin recruitment, confirmation, counter-screen for mouse HTR2A agonist project, cell-based, luminescence, single concentration. hit rate 5.3% among 2,300. activation, % at 9.3 µM. AID 624380, 2012. U2OS OPRM1 beta-arrestin PathHunter; DMSO 0%, DAMGO 9.3 µM 100%. shares compounds with m5-HT2A agonist;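 active = mean activation above the mean of DMSO-only wells plus 3 SD, cut at about 0.5% in these data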
Target sequence (P35372 whole entry, looked up): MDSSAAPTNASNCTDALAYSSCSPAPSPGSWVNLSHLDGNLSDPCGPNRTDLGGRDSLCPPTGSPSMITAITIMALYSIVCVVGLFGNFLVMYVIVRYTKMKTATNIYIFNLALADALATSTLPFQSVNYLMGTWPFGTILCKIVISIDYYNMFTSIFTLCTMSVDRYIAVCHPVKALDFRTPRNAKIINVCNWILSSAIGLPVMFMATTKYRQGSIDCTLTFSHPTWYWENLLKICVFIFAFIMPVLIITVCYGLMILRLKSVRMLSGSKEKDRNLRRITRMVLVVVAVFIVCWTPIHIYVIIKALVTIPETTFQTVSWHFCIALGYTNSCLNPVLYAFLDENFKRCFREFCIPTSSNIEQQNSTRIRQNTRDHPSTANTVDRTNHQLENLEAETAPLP
m5-HT2A ag conf – mouse HTR2A agonists, beta-arrestin recruitment, confirmation, cell-based, luminescence, CHO-K1 PathHunter, triplicate; shares compounds with m5-HT2A agonist; DMSO 0%, 30 µM serotonin 100%; activation, % at 7.6 µM; hit rate 19% among 2,300; AID 624381, 2012;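 active = mean activation across triplicates above the hit threshold derived in the original primary screen, cut at about 15% in these data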
* = called active by the depositor.

`Cc1ccc(-n2nnc3c(=O)n(CC(=O)N4CCOCC4)cnc32)cc1` gave HTR5A inv ctr 2.3, HTR5A ag ctr -1.5, OPRM1-OPRD1 ag -1.8, MOR-DOR inv ag 9.8 and m5-HT2A agonist -1.1.
For COc1cc(C)nc(Oc2ccc(=O)n(C)n2)n1 the results were HTR5A inv ctr -7.0, HTR5A ag ctr 2.9, OPRM1-OPRD1 ag -2.8, MOR-DOR inv ag 13.6, m5-HT2A agonist 15.2*, OPRM1 ag -0.4 and m5-HT2A ag conf -1.4.
`COc1cccc(OC)c1C(=O)Nc1ccc(C(=O)c2ccncc2)cc1` gave HTR5A inv ctr -14.2, HTR5A ag ctr 4.7, OPRM1-OPRD1 ag 0.1, MOR-DOR inv ag -0.7, m5-HT2A agonist 18.6*, OPRM1 ag -0.4 and m5-HT2A ag conf -2.6.
`C/C(=N\Nc1cc(C)nc(-c2ccccc2O)n1)c1ccccc1` gave HTR5A inv ctr 3.8, HTR5A ag ctr -1.5, OPRM1-OPRD1 ag 3.3, MOR-DOR inv ag -19.3 and m5-HT2A agonist -4.4.
CCOCCCn1c(=NC(=O)c2ccco2)c(C(=O)OCC)cc2c(=O)n3cccc(C)c3nc21 was read as HTR5A inv ctr 2.8, HTR5A ag ctr 0.8, OPRM1-OPRD1 ag -3.6, MOR-DOR inv ag 17.5 and m5-HT2A agonist -0.1.
COc1ccc(-c2nn(-c3ccccc3C)cc2CNC(C)Cn2cncn2)cc1F (stereo not drawn) was read as HTR5A inv ctr -16.2, HTR5A ag ctr -1.6, OPRM1-OPRD1 ag -0.9, MOR-DOR inv ag 4.6 and m5-HT2A agonist -6.5.
Screening CCN1CCN(C(CNS(=O)(=O)c2ccc(OC)cc2)c2cccnc2)CC1 (stereo not drawn) returned HTR5A inv ctr -2.9, HTR5A ag ctr 0.9, OPRM1-OPRD1 ag -1.6, MOR-DOR inv ag 9.7, m5-HT2A agonist 14.7*, OPRM1 ag -0.6 and m5-HT2A ag conf -4.6.
For Cc1c(Cl)sn(-c2ccc(Cl)cc2)c1=O the results were HTR5A inv ctr -53.9, HTR5A ag ctr 19.0*, OPRM1-OPRD1 ag 36.4*, MOR-DOR inv ag -208.0, m5-HT2A agonist 17.1*, OPRM1 ag 3.3* and m5-HT2A ag conf 0.2.
`O=C(NNC(=O)c1c(O)c2ccccc2[nH]c1=O)c1ccccc1Br` gave HTR5A inv ctr -2.5, HTR5A ag ctr 0.9, OPRM1-OPRD1 ag -2.0, MOR-DOR inv ag 10.6 and m5-HT2A agonist -1.6.
For O=C(Cc1c[nH]c2ccccc12)NCc1ccc(Cl)cc1 the results were HTR5A inv ctr 3.3, HTR5A ag ctr -1.3, OPRM1-OPRD1 ag -1.3, MOR-DOR inv ag 8.5 and m5-HT2A agonist -1.2.
For CC(C)C(=O)N1CCCC1(C)C(=O)Nc1ccccc1 (stereo not drawn) the results were m5-HT2A agonist 7.0.
`CCOC(=O)N1CCC(NC(=O)CCCN2C(=O)CSc3ncccc32)CC1` gave HTR5A inv ctr -3.3, HTR5A ag ctr -3.1, OPRM1-OPRD1 ag -0.8, MOR-DOR inv ag 4.7 and m5-HT2A agonist -0.7.
Cc1noc(C)c1CSCC(=O)N(C)CC(=O)Nc1ccc(Cl)cc1 was read as HTR5A inv ctr -7.7, HTR5A ag ctr 3.0, OPRM1-OPRD1 ag -3.0, MOR-DOR inv ag 12.4 and m5-HT2A agonist 0.2.
For COc1ccc(-c2nn(-c3ccccc3C)cc2CNCCc2cnc[nH]2)cc1F the results were HTR5A inv ctr 9.6, HTR5A ag ctr -3.1, OPRM1-OPRD1 ag 9.0, MOR-DOR inv ag -42.4 and m5-HT2A agonist -2.3.
For N#CCC(=N)N1CCN(c2cccc(Cl)c2)CC1 the results were HTR5A inv ctr -13.1, HTR5A ag ctr 5.9, OPRM1-OPRD1 ag 0.1, MOR-DOR inv ag -0.8, m5-HT2A agonist 15.1*, OPRM1 ag -0.6 and m5-HT2A ag conf 4.8.
Screening CC(C)Sc1cc(N2CCOCC2)nc(-c2ccc(Cl)cc2)n1 returned HTR5A inv ctr -7.3, HTR5A ag ctr 2.6, OPRM1-OPRD1 ag -2.7, MOR-DOR inv ag 15.3, m5-HT2A agonist 14.5*, OPRM1 ag -0.1 and m5-HT2A ag conf 8.9.
CCN1C(=O)[C@@H]2[C@@H]3CN(S(=O)(=O)c4ccc(C)cc4)[C@@H](c4ccccc4F)[C@@H]3C(=O)C[C@@H]2C1=O was read as m5-HT2A agonist 15.1*, OPRM1 ag -0.1 and m5-HT2A ag conf 1.5.
`CCOc1ccc(NC(=S)N2c3ccccc3CC2C)cc1` (stereo not drawn) gave HTR5A inv ctr 4.5, HTR5A ag ctr -1.6, OPRM1-OPRD1 ag 0.2, MOR-DOR inv ag -0.8, m5-HT2A agonist 15.9*, OPRM1 ag -0.5 and m5-HT2A ag conf -0.6.
Screening O=C(CN(c1ccc(F)cc1)S(=O)(=O)c1ccc2c(c1)OCCO2)N1CCOCC1 returned HTR5A inv ctr -5.8, HTR5A ag ctr 2.0, OPRM1-OPRD1 ag -2.9, MOR-DOR inv ag 14.9, m5-HT2A agonist 25.4*, OPRM1 ag -0.6 and m5-HT2A ag conf -2.5.
For O=C(c1ccco1)N1CCN(Cc2ccc(Br)cc2)CC1 the results were HTR5A inv ctr -16.9, HTR5A ag ctr 4.4, OPRM1-OPRD1 ag -0.4, MOR-DOR inv ag 1.9, m5-HT2A agonist 14.8*, OPRM1 ag -0.3 and m5-HT2A ag conf 90.2*.
Screening CCOC(=O)C1=NOC2COC3(CCN(c4ncccn4)CC3)OCC12 (stereo not drawn) returned HTR5A inv ctr 7.0, HTR5A ag ctr -2.5, OPRM1-OPRD1 ag -1.7, MOR-DOR inv ag 9.7, m5-HT2A agonist 14.8*, OPRM1 ag 0.6* and m5-HT2A ag conf 6.2.
`COc1ccc2nc(NC(=O)c3ccoc3C)sc2c1` gave HTR5A inv ctr -7.1, HTR5A ag ctr 0.0, OPRM1-OPRD1 ag 4.2, MOR-DOR inv ag -22.5, m5-HT2A agonist 22.8*, OPRM1 ag -0.6 and m5-HT2A ag conf -4.6.
For NS(=O)(=O)c1ccc(NC(=S)N2CCN(c3ccc(Cl)c(Cl)c3)CC2)cc1 the results were HTR5A inv ctr 17.1, HTR5A ag ctr 2.4, OPRM1-OPRD1 ag 2.5, MOR-DOR inv ag -13.4, m5-HT2A agonist 35.5*, OPRM1 ag -0.2 and m5-HT2A ag conf 10.1.
Screening COc1cc2c(cc1OC)CN(c1nc(CN3CCCC3)nc3sc(C)c(C)c13)CC2 returned HTR5A inv ctr -33.6, HTR5A ag ctr -2.2, OPRM1-OPRD1 ag -3.9, MOR-DOR inv ag 17.9, m5-HT2A agonist 35.3*, OPRM1 ag -0.8 and m5-HT2A ag conf 31.8*.
